Source: PubChem BioAssay (Tox21)
Where “and” joins values, the source holds several entries; their conditions need not be identical. Equal values may be shown once. Some compounds were tested as several samples or in several runs, with calls that do not always agree. Calls of active or inactive are those of the source. Where a call stands in place of a potency, no number is given. Unless noted, calls follow the shape of the dose curve; as a rule, active = well fitted curve in the direction sought with a large enough effect in the repeat runs; inconclusive = weak or mixed curves; inactive = no such curve, though single readings can be large; an effect the other way counts as inactive or inconclusive. Non-standard residues stand in square brackets, D forms with d. Residues, ends and D or L forms follow the SMILES beside them. pGlu = O=C1CC[C@@H](C(=O)O)N1

Legend:
[1] = qHTS assay to identify small molecule antagonists of the thyroid receptor (TR) signaling pathway - cell viability counter screen (AID 743064); also: nearly all actives have a fitted effect of over 50% in size; also: potency is read from the fitted curve at half-maximal effect
In short: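 In rat pituitary GH3.TRE-Luc reporter cells co-exposed to compound and 1 nM T3 for 23.5 h, cytotoxicity was assessed with CellTiter-Fluor in the same wells, read by fluorescence.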

[2] = qHTS assay to identify small molecule antagonists of the thyroid receptor (TR) signaling pathway (AID 743065); also: nearly all actives have a fitted effect of over 55% in size; also: potency is read from the fitted curve at half-maximal effect
In short: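 GH3.TRE-Luc rat pituitary cells (two TREs driving luciferase) were dosed with compound, then stimulated with 1 nM T3 (final) for 23.5 h at 37 C. ONE-Glo luminescence was the read-out, with CellTiter-Fluor fluorescence as the cytotoxicity counter-screen.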

[3] = system: thyroid hormone receptor (rat, GH3 cells); assay: qHTS assay to identify small molecule agonists of the thyroid receptor (TR) signaling pathway (AID 743066; calls by dose curve)
[4] = molecular target: Estrogen receptor (Homo sapiens) (UniProt P03372); assay: qHTS assay to identify small molecule antagonists of the estrogen receptor alpha (ER-alpha) signaling pathway (AID 743069; active = well fitted curve in the direction sought with a large enough effect in the signal ratio in the repeat runs, not every such curve was filed as active; inconclusive = weak or mixed curves, or effect the other way; inactive = no such curve, though single readings can be large or run the other way; the % refers to the signal ratio; also: potency is read from the fitted curve at half-maximal effect)
In short: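 In this cell-based reporter format, GripTite HEK293 cells harbouring ER-alpha-UAS-bla were grown overnight with 2% charcoal-stripped FBS, dosed with DMSO-dissolved compounds, then challenged with 17beta-estradiol. After 18 hr at 37C, beta-lactamase activity was detected by FRET fluorescence.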

[5] = molecular target: Estrogen receptor (Homo sapiens) (UniProt P03372); assay: qHTS assay to identify small molecule agonists of the estrogen receptor alpha (ER-alpha) signaling pathway using the BG1 cell line (AID 743079); conditions: BG1Luc4E2 cells, ERE-luciferase agonist, 22 h; activation: at 70.3 µM (top of the series); also: nearly all actives have a fitted effect of over 20% in size; also: potency is read from the fitted curve at half-maximal effect
[6] = qHTS assay to identify small molecule antagonists of the estrogen receptor alpha (ER-alpha) signaling pathway using the BG1 cell line (AID 743080; calls by dose curve;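 also: BG1 cells stimulated with 17beta-estradiol alongside compound; nearly all actives have a fitted effect of over 25% in size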; also: potency is read from the fitted curve at half-maximal effect)
In short: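 Quantitative HTS on the Tox21 10K library: BG1 cells with endogenous ER-alpha and ERE-luciferase reporter, 17beta-estradiol stimulation, 21.5 h compound exposure, luminescence endpoint with parallel fluorescence cytotoxicity counter-read.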

[7] = qHTS assay to identify small molecule antagonists of the estrogen receptor alpha (ER-alpha) signaling pathway using the BG1 cell line - cell viability counter screen (AID 743081);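 also: compound given together with 17beta-estradiol as the ER stimulus; nearly all actives have a fitted effect of over 45% in size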; also: potency is read from the fitted curve at half-maximal effect
Aromatase (Homo sapiens) = Aromatase (Homo sapiens) (UniProt P11511); assay: qHTS assay to identify aromatase inhibitors (AID 743083); also: nearly all actives have a fitted effect of over 55% in size; also: potency is read from the fitted curve at half-maximal effect
[8] = qHTS assay to identify aromatase inhibitors - cell viability counter screen (AID 743084);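 also: cells stimulated with testosterone during compound exposure; nearly all actives have a fitted effect of over 55% in size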; also: potency is read from the fitted curve at half-maximal effect
[9] = molecular target: Peroxisome proliferator-activated receptor gamma (Homo sapiens) (UniProt P37231); assay: qHTS assay to identify small molecule agonists of the peroxisome proliferator-activated receptor gamma (PPARg) signaling pathway (AID 743094; active = well fitted activation curve with a large enough effect in the signal ratio in the repeat runs, not every such curve was filed as active; inconclusive = weak or mixed curves, or effect the other way; inactive = no such curve, though single readings can be large or run the other way; the % refers to the signal ratio)
In short: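 Cells from the PPARg UAS-bla HEK293H line are plated and incubated 5 h at 37C. Compounds in DMSO are pinned in and left 17 h at 37C. LiveBLAzer B/G substrate is then added for 1 h at room temperature before fluorescence is measured.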

[10] = qHTS assay to identify small molecule phospholipidosis (PLD) inducers (AID 1259344; active = well fitted curve in the direction sought with a large enough effect; inconclusive = small, poorly fitted or top-dose-only effect, or another doubt; inactive = no such curve, though single readings can be large; an effect the other way counts as inactive or inconclusive)
In short: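 Image-based: LipidTOX Red pit count/intensity per well and per cell; HepG2, 24 h compound at 37 C, PFA fixation, Hoechst counterstain.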

[11] = molecular target: Nuclear receptor subfamily 1 group I member 2 (Homo sapiens) (UniProt O75469); assay: CYP3A4 induction through human pregnane X receptor (PXR) by small molecules, qHTS assay (AID 1346984); also: nearly all actives have a fitted effect of over 40% in size; also: potency is read from the fitted curve at half-maximal effect
In short: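 Quantitative HTS in DPX-2 cells, i.e. HepG2 transfected with PXR response element and CYP3A4-promoter luciferase. Compounds in DMSO incubated 24hr at 37C; then P450-Glo CYP3A4 substrate, 3uM final, 3hr; One-Glo luminescence.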

[12] = molecular target: Nuclear receptor subfamily 1 group I member 2 (Homo sapiens) (UniProt O75469); assay: Human pregnane X receptor (PXR) activation by small molecules, qHTS assay (AID 1346985); also: nearly all actives have a fitted effect of over 40% in size; also: potency is read from the fitted curve at half-maximal effect
In short: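 DPX-2 cells (HepG2 co-transfected with a PXR response element and a CYP3A4-promoter luciferase construct) were seeded at 2,000 per well, rested 5 hr at 37C, then exposed to DMSO-dissolved compounds for 24 hr. Activation was read as luciferase luminescence.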

[13] = qHTS assay to identify small molecule antagonists of the estrogen receptor alpha (ER-alpha) signaling pathway - cell viability counter screen (AID 743074; calls by dose curve; also: nearly all actives have a fitted effect of over 45% in size)
[14] = molecular target: Estrogen receptor (Homo sapiens) (UniProt P03372); assay: qHTS assay to identify small molecule agonists of the estrogen receptor alpha (ER-alpha) signaling pathway (AID 743075; calls by dose curve; also: potency is read from the fitted curve at half-maximal effect)
[15] = molecular target: Aryl hydrocarbon receptor (Homo sapiens) (UniProt P35869); assay: qHTS assay to identify small molecule that activate the aryl hydrocarbon receptor (AhR) signaling pathway (AID 743085); also: nearly all actives have a fitted effect of over 15% in size; also: potency is read from the fitted curve at half-maximal effect;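 as to activation: HG2L7.5c1 human HepG2 liver cells with stably integrated DRE-driven firefly reporter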
In short: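 AhR agonist activity is inferred from enhanced light output of a DRE-controlled firefly luciferase reporter in HepG2 cells, measured with ONE-Glo following 24 h treatment at 37C.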

[16] = qHTS assay to identify small molecule that activate the aryl hydrocarbon receptor (AhR) signaling pathway - cell viability counter screen (AID 743086); also: nearly all actives have a fitted effect of over 45% in size; also: potency is read from the fitted curve at half-maximal effect
In short: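 HepG2-AhR-luc (HG2L7.5c1) cells, 4000/well, treated 24 h at 37 C with compound; viability measured as CellTiter-Fluor fluorescence after 30 min in the same wells as the luciferase read.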

[17] = molecular target: Nuclear receptor subfamily 1 group I member 2 (Rattus norvegicus) (UniProt Q9R1A7); assay: Rat pregnane X receptor (rPXR) activation by small molecules, qHTS assay (AID 1346983); conditions: rPXR luciferase reporter cells, One-Glo luminescence, 24 h; max activation: stronger effect = higher value; also: nearly all actives have a fitted effect of over 20% in size
In short: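 Cell-based rPXR activation assay: rPXR cells, 2,000 per well, rested 5hr at 37 C, then exposed to compounds in DMSO for 24 hr at 37 C. Luciferase activity read by One-Glo luminescence after 30 min at room temperature.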

Chain of Nuclear receptor subfamily 1 group I member 2 (Rattus norvegicus) (Q9R1A7 whole entry, looked up): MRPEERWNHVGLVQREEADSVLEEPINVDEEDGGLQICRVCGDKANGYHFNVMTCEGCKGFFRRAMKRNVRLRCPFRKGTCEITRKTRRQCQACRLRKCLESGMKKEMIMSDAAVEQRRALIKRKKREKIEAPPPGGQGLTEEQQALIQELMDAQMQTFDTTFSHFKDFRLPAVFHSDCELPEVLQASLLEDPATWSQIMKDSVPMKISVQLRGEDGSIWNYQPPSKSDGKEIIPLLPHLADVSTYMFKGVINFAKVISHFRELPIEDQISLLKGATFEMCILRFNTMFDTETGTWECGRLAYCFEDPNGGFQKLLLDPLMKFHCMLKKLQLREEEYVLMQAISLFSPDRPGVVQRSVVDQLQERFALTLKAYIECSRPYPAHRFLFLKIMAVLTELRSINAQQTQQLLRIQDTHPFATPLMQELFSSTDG
Chain of Aryl hydrocarbon receptor (Homo sapiens) (P35869 whole entry, looked up): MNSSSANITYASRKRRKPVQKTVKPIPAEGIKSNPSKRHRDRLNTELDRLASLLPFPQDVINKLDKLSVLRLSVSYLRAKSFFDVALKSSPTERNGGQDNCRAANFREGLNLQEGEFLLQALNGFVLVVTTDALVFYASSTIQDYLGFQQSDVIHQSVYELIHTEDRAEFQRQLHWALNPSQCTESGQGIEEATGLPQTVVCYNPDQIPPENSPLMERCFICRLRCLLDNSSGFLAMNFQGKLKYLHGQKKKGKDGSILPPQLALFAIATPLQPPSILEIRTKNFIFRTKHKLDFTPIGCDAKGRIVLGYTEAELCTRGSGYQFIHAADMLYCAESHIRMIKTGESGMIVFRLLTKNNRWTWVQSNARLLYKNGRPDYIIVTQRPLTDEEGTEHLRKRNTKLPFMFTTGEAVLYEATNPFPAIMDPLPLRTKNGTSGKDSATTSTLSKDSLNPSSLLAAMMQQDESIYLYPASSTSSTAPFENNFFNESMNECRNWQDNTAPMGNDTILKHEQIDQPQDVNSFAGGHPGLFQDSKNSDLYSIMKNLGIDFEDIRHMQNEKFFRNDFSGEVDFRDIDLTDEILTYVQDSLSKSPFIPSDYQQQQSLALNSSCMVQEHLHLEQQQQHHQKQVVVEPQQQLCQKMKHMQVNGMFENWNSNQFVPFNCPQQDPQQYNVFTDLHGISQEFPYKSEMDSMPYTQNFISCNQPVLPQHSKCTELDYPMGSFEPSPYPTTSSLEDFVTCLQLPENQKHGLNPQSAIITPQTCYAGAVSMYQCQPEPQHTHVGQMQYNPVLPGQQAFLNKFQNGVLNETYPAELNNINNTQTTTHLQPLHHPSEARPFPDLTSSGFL
Chain of Aromatase (Homo sapiens) (P11511 whole entry, looked up): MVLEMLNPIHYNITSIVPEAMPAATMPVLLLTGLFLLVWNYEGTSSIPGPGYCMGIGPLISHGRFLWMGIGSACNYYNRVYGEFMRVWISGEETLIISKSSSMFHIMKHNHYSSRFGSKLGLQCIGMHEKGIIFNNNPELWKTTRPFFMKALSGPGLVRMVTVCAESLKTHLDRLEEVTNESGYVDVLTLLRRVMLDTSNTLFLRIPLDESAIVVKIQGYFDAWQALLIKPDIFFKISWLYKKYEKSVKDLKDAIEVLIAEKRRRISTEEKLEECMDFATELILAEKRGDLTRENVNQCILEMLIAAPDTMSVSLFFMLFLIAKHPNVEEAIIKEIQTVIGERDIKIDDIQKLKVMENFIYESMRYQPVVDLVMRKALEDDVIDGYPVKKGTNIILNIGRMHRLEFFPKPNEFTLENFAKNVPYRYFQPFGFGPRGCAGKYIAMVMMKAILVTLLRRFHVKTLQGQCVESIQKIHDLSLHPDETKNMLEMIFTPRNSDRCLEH
Chain of Peroxisome proliferator-activated receptor gamma (Homo sapiens) (P37231 whole entry, looked up): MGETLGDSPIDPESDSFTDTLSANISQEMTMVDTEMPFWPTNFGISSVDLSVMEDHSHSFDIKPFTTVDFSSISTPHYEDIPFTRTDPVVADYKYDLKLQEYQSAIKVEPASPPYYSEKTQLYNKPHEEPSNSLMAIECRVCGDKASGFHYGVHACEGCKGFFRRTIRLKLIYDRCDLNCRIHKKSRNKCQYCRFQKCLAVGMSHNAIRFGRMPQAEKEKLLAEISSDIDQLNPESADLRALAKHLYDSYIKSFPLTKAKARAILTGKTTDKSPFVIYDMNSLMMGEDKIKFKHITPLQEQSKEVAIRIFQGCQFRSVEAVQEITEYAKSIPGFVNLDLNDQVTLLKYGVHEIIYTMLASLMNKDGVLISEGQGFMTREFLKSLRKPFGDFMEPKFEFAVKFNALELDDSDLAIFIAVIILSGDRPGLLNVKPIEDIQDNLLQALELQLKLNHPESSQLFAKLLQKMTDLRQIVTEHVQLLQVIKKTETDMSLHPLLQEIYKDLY
Chain of Estrogen receptor (Homo sapiens) (P03372 whole entry, looked up): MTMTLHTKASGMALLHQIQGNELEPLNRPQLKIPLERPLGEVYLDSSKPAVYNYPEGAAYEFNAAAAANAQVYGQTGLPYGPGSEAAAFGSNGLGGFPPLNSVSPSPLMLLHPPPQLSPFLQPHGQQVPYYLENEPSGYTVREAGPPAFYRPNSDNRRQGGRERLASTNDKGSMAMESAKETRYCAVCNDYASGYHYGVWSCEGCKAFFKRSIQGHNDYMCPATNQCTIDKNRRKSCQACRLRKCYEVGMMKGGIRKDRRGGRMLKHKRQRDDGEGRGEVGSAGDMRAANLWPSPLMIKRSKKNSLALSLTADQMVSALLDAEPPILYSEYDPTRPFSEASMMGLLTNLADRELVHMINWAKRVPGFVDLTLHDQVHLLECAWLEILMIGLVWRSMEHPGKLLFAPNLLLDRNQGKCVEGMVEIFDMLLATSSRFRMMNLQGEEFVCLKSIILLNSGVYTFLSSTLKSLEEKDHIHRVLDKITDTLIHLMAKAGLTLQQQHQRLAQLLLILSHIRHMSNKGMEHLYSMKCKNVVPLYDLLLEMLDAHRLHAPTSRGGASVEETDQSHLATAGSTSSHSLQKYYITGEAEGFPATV

SMILES	Potency [1]	Potency [2]	Potency [3]	Potency [4]	Potency [5]	Potency [6]	Potency [7]	Potency (Aromatase (Homo sapiens))	Potency [8]	Potency [9]	Potency [10]	Potency [11]	Potency [12]	Potency [13]	Potency [14]	Potency [15]	Potency [16]	max activation [17]	PLD induction [10]
CN[C@H]1CCc2cc(OC)c(OC)c(OC)c2-c2ccc(OC)c(=O)cc21	0.119 µM (active)	0.0841 µM (active)	inactive	inactive	inactive	0.0841 µM (active)	inactive	inactive	inactive	inactive	inactive	inactive	1 µM (active)						
CC[N+](C)(C)Cc1ccccc1Br				inactive	inactive	inactive	inactive	inactive	inactive	inactive	inactive			inactive	inactive	inactive	inactive	-1.23% (inactive)	
Cc1cc(O)c2c(c1)O[C@@]1(C)CC[C@H]3C(C)(C)CCCC34CO[C@@H]2[C@H]41 (stereo partly specified)	18.8 µM (active)	13.3 µM (active)		inactive		26.6 µM (active)	inactive	26.6 µM (active)	29.8 µM (active)		inactive	inactive	2.82 µM (active)	inactive	inactive	inactive	inactive		
CN1CCN(C(c2ccccc2)c2ccc(Cl)cc2)CC1 (stereo unspecified)	5.69 µM (active)	10.1 µM (active)	inactive	inactive	inactive	inactive	inactive	inactive		inactive	inactive	inactive	inactive	inactive	inactive	inactive			
CC1(C)C(\C=C/C=C\C=C/C=C2/N(CCCCS(=O)(=O)O)c3ccc4ccccc4c3C2(C)C)=[N+](CCCCS(=O)(=O)[O-])c2ccc3ccccc3c21	15 µM (active)	0.841 µM (active)	inactive	inactive	inactive			inactive		inactive	inactive	inactive	inactive	inactive	inactive	inactive			
CC(C)CN(C[C@@H](O)[C@H](Cc1ccccc1)NC(=O)O[C@@H]1CCOC1)S(=O)(=O)c1ccc(N)cc1				inactive			inactive	inactive	inactive	inactive	inactive	inactive	2.82 µM (active)	inactive	inactive	inactive	inactive		
CC(=O)[C@]1(O)Cc2c(O)c3c(c(O)c2[C@@H](O[C@H]2C[C@H](N)[C@H](O)[C@H](C)O2)C1)C(=O)c1c(O)cccc1C3=O	150 nM (active) and 188 nM (active)	0.119 µM (active)		10.7 µM [inconclusive] (active)			18.8 µM (active) and 23.7 µM (active)	3.35 µM (active)	26.6 µM (active)			inactive	14.1 µM (active) and inactive	inactive	3.38 µM [inconclusive] (active) and 6.01 µM [inconclusive] (active)	inactive	4.73 µM (active) and 13.3 µM (active)		-0.0504% [at 7.66 µM] (inactive)
CC[C@H](C)[C@H](NC(=O)[C@H](Cc1ccccc1)NC(=O)[C@H](C)NC(=O)[C@H](CC(=O)O)NC(=O)[C@H](CCCCN)NC(=O)[C@H](CO)NC(=O)[C@@H]1CCCN1C(=O)[C@@H]1CCC(=O)N1)C(=O)NCC(=O)N[C@@H](CC(C)C)C(=O)N[C@@H](CCSC)C(N)=O ([pGlu]PSKDAFIGLM-NH2)	inactive						inactive	inactive	inactive	inactive	inactive	inactive	inactive	inactive			inactive		
CN1C(=O)CN2CCc3ccccc3C2c2cc(Cl)ccc21 (stereo unspecified)				inactive	inactive	21.1 µM (active)	inactive	inactive	inactive	inactive	inactive	3.16 µM (active)	22.4 µM (active)	inactive	inactive	4.73 µM (active)	inactive		
CC(C)CN(C[C@@H](OP(=O)(O)O)[C@H](Cc1ccccc1)NC(=O)O[C@H]1CCOC1)S(=O)(=O)c1ccc(N)cc1	inactive	inactive	inactive	inactive	inactive	inactive	inactive	inactive	inactive		inactive	inactive	10 µM (active)	inactive	inactive	inactive	inactive		
CO/N=C(\C(=O)N[C@@H]1C(=O)N2C(C(=O)O)=C(CSc3nnnn3C)CS[C@H]12)c1csc(N)n1		inactive	inactive	inactive	inactive	inactive	inactive	inactive	inactive	inactive	inactive	inactive	inactive	inactive	inactive	inactive	inactive		
Nc1nc2c(c(=O)[nH]1)N(C=O)C(CNc1ccc(C(=O)N[C@@H](CCC(=O)O)C(=O)O)cc1)CN2 (stereo partly specified)	inactive						inactive	inactive	inactive	inactive	inactive	inactive	inactive	inactive		inactive	inactive		
CC1(C)S[C@@H]2[C@H](NC(=O)[C@H](NC(=O)N3CCN(S(C)(=O)=O)C3=O)c3ccccc3)C(=O)N2[C@H]1C(=O)O		inactive	inactive	inactive	11.9 µM (active)	inactive	inactive	inactive	inactive	inactive	inactive	inactive	inactive	inactive	inactive	inactive	inactive		
COc1ccc2cc([C@H](C)CO)ccc2c1	inactive	inactive	inactive	inactive	33.5 µM (active)		inactive	inactive	inactive	inactive	inactive	inactive	inactive	inactive	inactive		inactive		
CC1(O)CCC(C(C)(C)O)CC1 (stereo unspecified)	inactive	inactive	inactive	inactive	inactive	inactive	inactive	inactive	inactive	inactive	inactive	inactive	inactive	inactive	inactive	inactive	inactive		
COc1ccc(C[C@H](N)C(=O)N[C@H]2[C@@H](O)[C@H](n3cnc4c(N(C)C)ncnc43)O[C@@H]2CO)cc1	11.9 µM (active)	10.6 µM (active)		4.25 µM [inconclusive] (active)			21.1 µM (active)	11.9 µM (active)	9.44 µM (active)		inactive	inactive	inactive	inactive	inactive	inactive	3.76 µM (active)		
C[C@H](N)C(=O)N[C@@H](C)P(=O)(O)O	inactive	inactive	inactive	inactive	inactive	inactive	inactive	inactive	inactive	inactive	inactive	inactive	inactive	inactive	inactive	inactive	inactive		
COc1ccc2c(=O)c(C)c(-c3ccccc3)oc2c1CN(C)C							inactive		inactive	inactive	inactive			inactive		11.9 µM (active)	inactive	-1.96% (inactive)	
O=C(/C=C/c1cccc(F)c1)NC1CC1	inactive	inactive	inactive				inactive	inactive	inactive	inactive	inactive	inactive	10 µM (active)	inactive		inactive	inactive		
C=CCN1CCCC1CNC(=O)c1cc(S(N)(=O)=O)cc(OC)c1OC (stereo unspecified)	inactive	inactive	inactive	inactive	inactive	inactive	inactive	inactive	inactive	inactive	inactive	14.1 µM (active)		inactive	inactive	inactive	inactive		
CCCCCCCCCCCC(=O)OC[C@@H](O)C1OC[C@H](O)[C@H]1O (stereo partly specified)	inactive	inactive	inactive				inactive	inactive	inactive	inactive	inactive	inactive	inactive	inactive		inactive	inactive		
CN[C@@H]1[C@H](O[C@H]2[C@H](O[C@H]3[C@H](O)[C@@H](O)[C@H](N=C(N)N)[C@@H](O)[C@@H]3N=C(N)N)O[C@@H](C)[C@]2(O)C=O)O[C@@H](CO)[C@H](O)[C@H]1O		inactive	inactive	inactive	inactive	inactive	inactive	inactive	inactive	inactive	inactive	inactive	inactive	inactive	inactive	inactive	inactive		
O=C(OCc1ccccc1)c1cccnc1	inactive	inactive	inactive	inactive	inactive	inactive	inactive	inactive	inactive	inactive	inactive	inactive	inactive		inactive		inactive		
O=C(O)COc1ccc(CCNS(=O)(=O)c2ccccc2)s1		inactive	inactive	inactive	inactive	inactive	inactive	inactive	inactive	inactive	inactive	inactive	inactive	inactive	inactive	inactive	inactive		
COc1ccc(CCNC[C@H](O)c2ccc(O)cc2)cc1OC				inactive	inactive	inactive	inactive	inactive	inactive	inactive	inactive	inactive	inactive	inactive	inactive		inactive		
CC(C)(C)CC(C)(C)c1cc(Cc2cc(C(C)(C)CC(C)(C)C)cc(-n3nc4ccccc4n3)c2O)c(O)c(-n2nc3ccccc3n2)c1	inactive	inactive	inactive	inactive		inactive	inactive	inactive	inactive	inactive	inactive	inactive	inactive	inactive	inactive	inactive	inactive		
CCOC(=O)Oc1c(OC)cc(C(=O)O[C@@H]2C[C@@H]3CN4CCc5c([nH]c6cc(OC)ccc56)[C@H]4C[C@@H]3[C@H](C(=O)OC)[C@H]2OC)cc1OC	inactive		inactive				inactive				inactive			inactive			inactive	-0.121% (inactive)	
CN1c2cc(O)c(N=NC(N)=O)cc2CC1S(=O)(=O)O (stereo unspecified)		inactive	inactive				inactive	inactive		inactive	inactive	inactive	inactive	inactive		inactive			
O=C(c1cc2ccccc2o1)N1CCN(Cc2ccccc2)CC1	inactive	inactive	inactive	inactive	inactive		inactive	inactive	inactive	inactive	inactive	inactive	inactive	inactive	inactive		inactive		
